Experimental data from PubChem BioAssay AID547 (Emory University Molecular Libraries Screening Center, 2006).
Several values for one entry are separate records, joined by “and”; a condition that tells them apart may be missing. Equal values may be shown once. The campaign covered roughly 1,300 compounds. About 10 (0.8%) were called active. How the calls were made is not given here. Many of the other results were omitted from the sample, so actives are more common in it than they were.

Biological target: Chaperone protein DnaK (Escherichia coli (strain K12)) (UniProt P0A6Y8)
Assay: E. coli DnaK chaperone inhibitors, primary screen, luminescence, E. coli K12 (AID 547);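 further: tested at 10 µM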
Details: DnaK chaperone assay, luminescence read-out; active compounds read low

Structure (SMILES) | luminescence
CCCCCCCCCCCCCCCCCCOC[C@H](COP(=O)([O-])OCC[N+](C)(C)C)OC | 2.6e+06 cps (inactive)
COc1cc2nc(N3CCN(C(=O)OCc4ccccc4)C(C(=O)NC(C)(C)C)C3)nc(N)c2cc1OC (stereo unspecified) | 2.3e+06 cps (inactive)
O=C(O)c1cc([N+](=O)[O-])ccc1NCCCc1ccccc1 | 2.6e+06 cps (inactive)
C[C@H](CS)C(=O)N1CCC[C@H]1C(=O)O | 2.6e+06 cps (inactive)
O=c1[nH]c2cc(C(F)(F)F)ccc2n1-c1cc(C(F)(F)F)ccc1O | 2.6e+06 cps (inactive)
N#CC(Cc1ccc(O)c(O)c1)C(=O)N1CCc2ccccc21 (stereo unspecified) | 2.2e+06 cps (inactive)
OCCN1CCN(CCCN2c3ccccc3Sc3ccc(C(F)(F)F)cc32)CC1 | 2.6e+06 cps (inactive)
CN=C(NC#N)Nc1ccc(C2=NNC(=O)CC2C)cc1 (stereo unspecified) | 2.6e+06 cps (inactive)
CCCC(=O)NCCc1c2n(c3ccc(OC)cc13)CCCc1ccccc1-2 | 2.6e+06 cps (inactive)
COc1cc([C@@H]2c3cc4c(cc3[C@H](O)C3COC(=O)[C@@H]32)OCO4)cc(OC)c1OC (stereo partly specified) | 2.6e+06 cps (inactive)
CN/C(=C\[N+](=O)[O-])NCCSCc1ccc(CN(C)C)o1 | 2.6e+06 cps (inactive)
Cn1cnc2c(NC3CCCC3)ncnc21 | 2.5e+06 cps (inactive)
Brc1ccc([C@H]2CN3CCSC3=N2)cc1 | 2.2e+06 cps (inactive)
CC(N)C1CCC(C(=O)Nc2ccncc2)CC1 (stereo unspecified) | 2.8e+06 cps (inactive)
NC[C@H](O)c1ccc(O)c(O)c1 | 2.6e+06 cps (inactive)
N[C@@H](CCC(=O)N[C@H](CSN=O)C(=O)NCC(=O)O)C(=O)O | 2.5e+06 cps (inactive)
CNC(=O)[C@H]1O[C@@H](n2cnc3c(NCc4ccc(N)cc4)ncnc32)C(O)[C@H]1O (stereo partly specified) | 2.7e+06 cps (inactive)
CCOC(=O)Nc1ccc(NCc2ccc(F)cc2)nc1N | 2.9e+06 cps (inactive)
CC(COc1ccc(/C=C/c2ccccc2)cc1)[N+](C)(C)C (stereo unspecified) | 2.1e+06 cps (inactive)
CNC[C@H](O)c1cccc(O)c1 | 2.3e+06 cps (inactive)
C=CC[C@H](N)C(=O)O | 2.5e+06 cps (inactive)
CCNC(=O)[C@H]1O[C@@H](n2cnc3c(N)nc(NCCc4ccc(CCC(=O)O)cc4)nc32)C(O)[C@H]1O (stereo partly specified) | 2.4e+06 cps (inactive)
C[C@]12CCC(=O)C=C1CC[C@@H]1[C@@H]2C(=O)C[C@@]2(C)[C@H]1CC[C@]2(O)C(=O)CO | 2.3e+06 cps (inactive)

Structure (SMILES) | luminescence
CC1C(=O)N(C)C(=O)c2nc[nH]c21 (stereo unspecified) | 2.4e+06 cps (inactive)
NC(=NCc1ccccc1)NC(=O)c1nc(Cl)c(N)nc1N | 2.1e+06 cps (inactive)
NC[C@@H]1O[C@H](C23CC4CC(CC(C4)C2)C3)Cc2c1ccc(O)c2O | 3e+06 cps (inactive)
O=c1cc(-c2ccccc2)[nH]c2nc(Cl)ccc12 | 2.7e+06 cps (inactive)
CN1CCCC1CCOC(C)(c1ccccc1)c1ccc(Cl)cc1 (stereo unspecified) | 2.5e+06 cps (inactive)
CCOC(=O)C12CC1/C(=N/O)c1ccccc1O2 (stereo unspecified) | 2.4e+06 cps (inactive)
Cc1nc2ccccn2c(=O)c1CCN1CCC(C(=O)c2ccc(F)cc2)CC1 | 2.5e+06 cps (inactive)
CCCCOC(=O)NS(=O)(=O)c1sc(CC(C)C)cc1-c1ccc(Cn2c(CC)nc3c(C)cc(C)nc32)cc1 | 2.5e+06 cps (inactive)
CCCCS(=N)(=O)CCC(N)C(=O)O (stereo unspecified) | 1.9e+06 cps (inactive)
CC1(C)C(=O)N(CCN2CCC(C(=O)c3ccc(F)cc3)CC2)c2ccccc21 | 2.6e+06 cps (inactive)
N#C/C(=C\c1c[nH]c2ccccc12)C(=O)c1ccc(O)c(O)c1 | 2.2e+06 cps (inactive)
CN1C2CCC1CC(OC(=O)c1c[nH]c3ccccc13)C2 (stereo unspecified) | 2.3e+06 cps (inactive)
CC1(NCC(O)COc2cccc3[nH]ccc23)CCC(C(C)(C)NC(=O)CBr)CC1 (stereo unspecified) | 2.2e+06 cps (inactive)
N=S(=O)(O)Cc1noc2ccccc12 | 2.1e+06 cps (inactive)
C#CC(N)CCC(=O)O (stereo unspecified) | 2.7e+06 cps (inactive)
C[C@H](Cc1ccc(O)c(O)c1)[C@@H](C)Cc1ccc(O)c(O)c1 | 2e+06 cps (inactive)
COCc1nc2c([nH]1)c(=O)n(C)c(=O)n2CC(C)C | 2.7e+06 cps (inactive)
NCCCCCCCCCCN | 2.6e+06 cps (inactive)
Clc1ccc2c(c1)C(N1CCNCC1)=Nc1ccccc1O2 | 3.1e+06 cps (inactive)
CCCCCCCCCCCCCCCC(=O)NCC(COP(=O)([O-])OCC[N+](C)(C)C)OCC (stereo unspecified) | 1.9e+06 cps (active)
CC(C)NC[C@@H](O)c1ccc(O)c(O)c1 | 2.5e+06 cps (inactive)
COc1ccc(NC(=O)/C=C/c2ccc(Cl)cc2)cc1 | 2.8e+06 cps (inactive)
NCCCCCCNS(=O)(=O)c1cccc2c(Cl)cccc12 | 2.8e+06 cps (inactive)

Structure (SMILES) | luminescence
CC1CNCCN1S(=O)(=O)c1cccc2cnccc12 (stereo unspecified) | 3.1e+06 cps (inactive) and 2.6e+06 cps (inactive)
O=C(O)c1cc2cc(F)ccc2[nH]1 | 2.1e+06 cps (inactive)
CC(C)(C)NCC(O)c1cc(O)cc(O)c1 (stereo unspecified) | 2.3e+06 cps (inactive)
NCC(O)C1CCCCCCC1 (stereo unspecified) | 2.9e+06 cps (inactive)
COc1ccc(-c2ccc(N)[n+](CCCC(=O)O)n2)cc1 | 2.3e+06 cps (inactive)
CN1CCc2cc(NC(=O)Nc3cccnc3)ccc21 | 2.6e+06 cps (inactive)
CC(=O)N[C@H](C(=O)O)C(C)(C)SN=O | 2.5e+06 cps (inactive)
O=c1onc2cnc3ccccc3n12 | 2.2e+06 cps (inactive)
NC12CC3CC(CC(C3)C1)C2 | 2.3e+06 cps (inactive)
CCSC(N)=Nc1ccc(C(F)(F)F)cc1 | 2.3e+06 cps (inactive)
C[C@H]1CC2C3CCC4=CC(=O)C=C[C@]4(C)[C@@]3(Cl)[C@@H](O)C[C@]2(C)[C@@]1(O)C(=O)CO (stereo partly specified) | 2.6e+06 cps (inactive)
CC(=O)NCCc1ccc(O)c(O)c1 | 2.8e+06 cps (inactive)
Cc1ccccc1N1CCN(S(=O)(=O)C[C@]23CCC(CC2NC(=O)[C@@H](N)CCS(C)(=O)=O)C3(C)C)CC1 (stereo partly specified) | 2.6e+06 cps (inactive)
Cc1cn([C@H]2C[C@@H](N=[N+]=[N-])[C@@H](CO)O2)c(=O)[nH]c1=O | 2.8e+06 cps (inactive)
CCCCC1C(=O)N(c2ccccc2)N(c2ccccc2)C1=O | 2.6e+06 cps (inactive)
CC(CCc1ccccc1)NCC(O)c1ccc(O)c(C(N)=O)c1 (stereo unspecified) | 2.8e+06 cps (inactive)
N.N.N.N.N.N.N.N.N.N.N.N.N.N.O.O.[Cl-].[Cl-].[Cl-].[Cl-].[Cl-].[Cl-].[Ru+4].[Ru+5].[Ru+5] | 2.1e+06 cps (inactive)
Oc1ccc(O)cc1 | 2.9e+06 cps (inactive)
CCN1CCc2nc(N)oc2CC1 | 2.6e+06 cps (inactive)
CN(C)c1nc(N)c(C(=O)N=C(N)N)nc1Cl | 2.5e+06 cps (inactive)
O=C(CCc1ccc(O)cc1)c1c(O)cc(O)cc1O | 2.4e+06 cps (inactive)
CC(C)Cn1c(=O)n(C)c(=O)c2[nH]cnc21 | 2.1e+06 cps (inactive)
O=C1NC(c2cccc([N+](=O)[O-])c2)=CCN1c1ccccc1O | 3e+06 cps (inactive)

Structure (SMILES) | luminescence
CCCCCCCCCCCCCCCCCC(=O)OC(CC(=O)O)C[N+](C)(C)C (stereo unspecified) | 2.5e+06 cps (inactive)
CCc1cccc(N(C)C(N)=Nc2cccc3ccccc23)c1 | 2.4e+06 cps (inactive)
CCCCCCCCCC[Si](C)(C)CCC(=O)NC(Cc1ccc(C)cc1)c1ccccc1 (stereo unspecified) | 2.8e+06 cps (inactive)
NC(C(=O)N[C@@H]1C(=O)N2C(C(=O)O)=C(Cl)CS[C@H]12)c1ccccc1 (stereo partly specified) | 2.8e+06 cps (inactive)
CC(=O)N[C@@H](Cc1c[nH]c2ccccc12)C(=O)OCc1cc(C(F)(F)F)cc(C(F)(F)F)c1 | 2.8e+06 cps (inactive)
CCN(CC)CCCC(C)Nc1c2ccc(Cl)cc2nc2ccc(OC)cc12 (stereo unspecified) | 2.3e+06 cps (inactive)
[N-]=[N+]=Nc1ccc(C(=O)CSC[C@H](NC(=O)CC[C@H](N)C(=O)O)C(=O)NCC(=O)O)cc1 | 1.6e+06 cps (active)
O=C(Nc1ccc([N+](=O)[O-])cc1Cl)c1cc(Cl)ccc1O | 1.7e+06 cps (active)
Nc1ccc(CCNc2ncnc3c2ncn3C2OC(CO)C(O)C2O)cc1 (stereo unspecified) | 2.9e+06 cps (inactive)
NC(CO)C(=O)NNCc1ccc(O)c(O)c1O (stereo unspecified) | 2.2e+06 cps (inactive)
OC[C@H]1O[C@@H](n2cnc3c(NCCc4ccccc4)ncnc32)C(O)[C@H]1O (stereo partly specified) | 2.2e+06 cps (inactive)
Fc1ccc(C(OCCCc2cnc[nH]2)c2ccc(F)cc2)cc1 | 2.6e+06 cps (inactive)
CCCn1c(=O)c2[nH]c(-c3ccc(OCC(=O)Nc4ccc(C#N)cc4)cc3)nc2n(CCC)c1=O | 2.3e+06 cps (inactive)
CC1(C)CCC=[N+]1[O-] | 2.6e+06 cps (inactive)
O=C(O)c1cc(=O)cc(C(=O)O)[nH]1 | 2.7e+06 cps (inactive)
COc1ccccc1N1CCN(CCCCNS(=O)(=O)c2cccc3c(N(C)C)cccc23)CC1 | 2.1e+06 cps (inactive)
COc1[nH]c2ccc(F)cc2c1C(=O)OCC1CCN(CCNS(C)(=O)=O)CC1 | 3e+06 cps (inactive)
CN1[C@@H](CC(=O)c2ccccc2)CCC[C@H]1C[C@H](O)c1ccccc1 | 2.6e+06 cps (inactive)
CN(C)c1cc2c(Nc3ccc4c(cnn4Cc4ccccc4)c3)ncnc2cn1 | 3e+06 cps (inactive)
Nc1nc(SCc2ccc([N+](=O)[O-])cc2)c2ncn([C@@H]3O[C@H](CO)[C@H](O)C3O)c2n1 (stereo partly specified) | 2.7e+06 cps (inactive)
CCCCCCCCCCCCCCCC(=O)NCCO | 2.9e+06 cps (inactive)
Cn1c(=O)[nH]c2ncn(C)c2c1=O | 2.8e+06 cps (inactive)
